# In PubChem BioAssay (NCI):
# This is part of a sample that, as a whole, favours compounds with a hit. Of some 83,000 tested, about 20% had one in any assay.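 96-well plates, one dose, 48 hours. Percent growth reported; active if below 10.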 Active and inactive are the calls of the source.
# System: SK-OV-3 ovarian
# Assay: NCI-60 one-dose screen, 48 h (100 = growth as untreated, 0 = no growth, -100 = all killed)
# Settings: 10 µM unless noted
# Experimental: Growth inhibition of the SK-OV-3 human tumor cell line is measured as a screen for anti-cancer activity. Cells are grown in 96 well plates and exposed to the test compound for 48 hours. Compounds are tested at a single concentration, which is 10^-5 M for most compounds. The reported endpoint is percent growth (GI% or GIPRCNT), where numbers from 0 - 100% represent growth inhibition, and numbers from -100% - 0 represent cell death. For example, a value of 40 represents 60% growth inhibition. A value of 0 means no net growth occurred over the course of the experiment. A value of -40 indicates 40% of cells at the beginning of the experiment died by the end of the experiment. A value of -100 means all cells are dead at the end of the experiment.
# NCI-60 Human Tumor Cell Lines Screen was performed using the standard one-dose NCI protocol, which is described in more detail at https://dtp.cancer.gov/discovery_development/nci-60/default.htm.
# Compounds with GIPRCNT values below 10 were considered active. Activity score was based on GIPRCNT using the following formula: […]
# Score is 0 for GIPRCNT values of 100 or above, 50 for GIPRCNT values of 0, and 100 for GIPRCNT values of -100.
row,Compound,growth
1,COc1cc(-c2csc(NC(=O)c3cc(C(F)(F)F)cc(C(F)(F)F)c3)n2)cc(OC)c1OC,35.4% (inactive)
2,Cc1cc(Cl)ccc1OC(C)C(=O)Nc1nnc(C2CC2)s1 (stereo not given),103% (inactive)
3,COc1ccc(NC(=O)CSc2nc3ccccc3c(=O)n2Cc2cc(OC)c(OC)c(OC)c2)cc1,97% (inactive)
4,CC(C)C[C@H](NC(=O)[C@H](Cc1ccccc1)n1ccc(N2CCCCC2)cc1=O)B(O)O,53.9% (inactive)
5,COc1ccc2c(c1)NC(=O)CN2c1nc(C)nc2ccccc12,31.3% (inactive)
6,COc1ccc(-c2cn[nH]c2-c2cc(OC)c3c(c2)OCCO3)cc1,15.9% (inactive)
7,Cc1ccc2c(c1)C(C)Cc1c(ncnc1-n1cnc3ccccc31)N2C (stereo not given),43.5% (inactive)
8,O=C1Nc2cc(Cl)ccc2Oc2cc(Oc3ccccc3)ccc21,47.4% (inactive)
9,COc1cccc(-c2nc3sccn3c2-c2ccnc(NCCCNS(=O)(=O)c3ccc(F)cc3)n2)c1,72.7% (inactive)
10,NC(=S)NN=C1CCCCC1,73% (inactive)
11,O=[N+]([O-])c1ccc(S(=O)(=O)N2CCN(c3ccnc4cc(Cl)ccc34)CC2)c([N+](=O)[O-])c1,105% (inactive)
12,COc1cc(NCCN=C(N)NC(N)=NC(C)C)c2ncccc2c1,92.3% (inactive)
13,NC(=O)c1cccc(N2Cc3ccccc3OC3=C2C(=O)c2c(O)ccc(O)c2C3=O)c1,20.8% (inactive)
14,C=CCc1cc(Cl)cc2c(OC(C)=O)c(C(C)=O)c(-c3ccccc3)nc12,99.9% (inactive)
15,CC1=NN2C(=NC3=C(CCC/C3=C\c3ccc(Cl)cc3)C2c2ccc(Cl)cc2)S1 (stereo not given),115% (inactive)
16,CCCCCCCCCCn1cc[n+](C)c1,44.5% (inactive)
17,COc1ccc(/C(=N/O)c2cc(OC)c(OC)c(OC)c2)c(OC)c1N,35.7% (inactive)
18,CCSc1nnc(NC(=O)COc2ccc(Cl)cc2C)s1,93.5% (inactive)
19,COc1ccc(/C=C/c2nc(N3CCOCC3)c3nc(Cl)c(Cl)cc3n2)cc1OC,105% (inactive)
20,CCOC(=O)c1cc(/C(=N\O)c2cc(OC)c(OC)c(OC)c2)n2cc(C)cc(C)c12,37.8% (inactive)

row,Compound,growth
1,CCN(Cc1ccccc1)c1ccc(SC#N)cc1,107% (inactive)
2,O=C(O)C(Cc1ccccc1)N1C(=O)/C(=C/C(Cl)=C/c2ccc([N+](=O)[O-])cc2)SC1=S (stereo not given),83.4% (inactive)
3,C=CCOc1ccc(/C(O)=C2\C(=O)C(=O)N(c3nccs3)C2c2ccccc2F)cc1 (stereo not given),109% (inactive)
4,O=C1CCC(=O)N1Cc1ccccc1,113% (inactive)
5,O=S(=O)(NCCCNc1cc(-c2cn(-c3ccccc3)nc2-c2cccc(O)c2)ccn1)c1ccc(C(F)(F)F)cc1,54.8% (inactive)
6,Cc1ccc(Oc2nc3ccccc3cc2-c2nnc(Cn3c(COc4ccccc4)nc4ccccc43)o2)cc1,77.3% (inactive)
7,COc1cc(NC(=O)CCl)ccc(=O)c1,73.9% (inactive)
8,COc1ccc(/C=C(\C#N)c2ccc([N+](=O)[O-])cc2)c2ccccc12,5.28% (active)
9,COc1cccc2nc(Nc3ccc(NC(=O)c4ccc5ncccc5c4)cc3)ccc12,86.4% (inactive)
10,COC12CC(=O)C(C(C)=O)=C(O)C1(C)c1c(O)c(C)c(O)c(C(C)=O)c1O2 (stereo not given),104% (inactive)
11,COC1=CC(c2ccc[nH]2)=N/C1=C\c1[nH]c(C)c(CCCn2cc(CCCCCCCCC[C@@H]3Cc4cc(O)ccc4C4CC[C@]5(C)[C@@H](O)CC[C@H]5C43)nn2)c1C (stereo not given in full),84% (inactive)
12,O=[N+]([O-])c1cc(S(=O)(=O)OCC2CO2)ccc1Cl (stereo not given),104% (inactive)
13,Cc1sc2nc(CSc3nnc(-c4ccco4)o3)[nH]c(=O)c2c1C,132% (inactive)
14,CCCCCc1c(C)[nH]c(/C=c2\[nH]/c(=C3/C=c4ccccc4=N3)cc2OC)c1C,-17.2% (active)
15,Cc1ccc(C(=O)c2sc3nc4c(cc3c2N)CCCC4)c(C)c1,19.9% (inactive)
16,COc1cc(CNC(=O)CSc2nc3ccccc3c(=O)n2Cc2cc(OC)c(OC)c(OC)c2)cc(OC)c1OC,108% (inactive)
17,O=C1CCC/C=C\C[C@H]2C=CC(=O)/C2=C/C[C@H](C/C=C\CC(F)(F)F)O1,-7.52% (active)
18,CCC1=C[C@@H]2CN(C1)Cc1c([nH]c3ccccc13)[C@@](C(=O)OC)(c1cc3c(cc1OC)N(C=O)[C@H]1[C@@](O)(C(=O)OC)[C@H](OC(C)=O)[C@]4(CC)[C@@H]5C[C@@H]5CN5CC[C@]31[C@@H]54)C2,5.16% (active)
19,O=c1[nH]c2ccccc2cc1-c1nnc(Cc2ccccc2)o1,92.8% (inactive)
20,O=C(COc1ccccc1)N1N=C(c2ccc(Cl)cc2)CC1c1c[nH]c2ccccc12 (stereo not given),81.4% (inactive)
